# Laboratory results taken from PubChem BioAssay (NCATS).
# The source made the active and inactive calls. A call without a number means that no potency is given here. Calls follow the shape of the dose curve; as a rule, active = well fitted inhibition curve with a large enough effect; inconclusive = small, poorly fitted or top-dose-only effect; inactive = no such curve, though single readings can be large or run the other way.
# Assay: qHTS assay for measurement of the activity of small molecule inhibitors on Zika virus induced Caspase-3 activity in human astrocytoma cells (AID 1224859)
# Conditions: SNB-19 ZIKV-induced caspase-3/7, luminescence, 6 h; series mostly up to 45.7 µM
# From the text: National Center for Advancing Translational Sciences [NCATS]
# Johns Hopkins University School of Medicine
# Increase in the Caspase-3 activity indicates an activation of apoptosis cell death pathway caused by Zika virus infection in certain types of neuronal cells including human neural progenitor cells (hNPCs), astrocytes, and astrocytoma cell line (SNB-19). This cell-based caspase-3 activity assay measures the increased caspase-3 activity in the astrocytoma cell line (SNB-19) after a 6-hour Zika virus infection with a luminescence readout. A decrease in the luminescence signal in this assay by small molecule treatment indicates an inhibitory effect of that small molecule on the Zika virus induced caspase-3 activity that may correlate with its effect on reduction of Zika virus caused cell death.
# The medium for SNB-19 cells is composed of RPMI 1640 (ATCC, Cat.# 30-2001), 10% fetal bovine serum (FBS) (GE healthcare Life Sciences, Cat.# SH30071.03), and 1% Pen/Strep (Gibco, Cat.# 15140-122). A Caspase-Glo 3/7 assay kit (catalog number G8092; Promega, Madison, WI) was used to detect caspase-3 activity induced by Zika virus infection in human cells. The reagent mixture was reconstituted as described in the protocol from the manufacturer. Polystyrene tissue culture treated and PDL coated white plates were obtained from Greiner Bio-One (Monroe, NC). Cells were seeded in 384- or 1536-well assay plates and cultured at 37 C with 5% CO2 for 16 to 20 hours. The typical cell seeding density in the 1536-well plate assay is 250 cells/well in 3ul medium for SNB-19 cells in tissue culture treated plates. Compounds were added to cells and incubated for one hour before addition of ZIKV solution to cells (2 FFU/cell). After incubation at 37 C with 5% CO2 for 6 hours, the reagent mixture of Caspase-Glo 3/7 assay kit was added to each well, followed by incubation at room temperature for 30 minutes. The luminescence intensity of the assay plates was measured using a ViewLux plate reader (PerkinElmer). Data were normalized by using the cell-containing wells without ZIKV as a negative control (0% induction of caspase 3/7 activity) and wells containing ZIKV infected cells (Caspase-3 activity induced) as a positive control (100% induction of caspase 3 activity). The percentage inhibitions of the increased Caspase-3 activity by small molecule inhibitors were then calculated.
row,SMILES,Potency
1,Cn1c(=O)c2c(ncn2C)n(C)c1=O,inactive
2,CCOC(=O)c1ncn2c1CN(C)C(=O)c1cc(F)ccc1-2,inactive
3,CN(C)C(=N)N=C(N)N,inactive
4,CN1CCC(=C2c3ccccc3CC(=O)c3sccc32)CC1,inactive
5,COc1ccc(C2CNC(=O)C2)cc1OC1CCCC1 (stereo not given),inactive
6,O=C1Cc2cc(CCN3CCN(c4nsc5ccccc45)CC3)c(Cl)cc2N1,inactive
7,CN(C)CCOC(c1ccccc1)c1ccccc1,inactive
8,C[C@H]1c2cccc(O)c2C(O)=C2C(=O)[C@]3(O)C(O)=C(C(N)=O)C(=O)[C@@H](N(C)C)[C@@H]3[C@@H](O)[C@@H]21,inactive
9,CN(C)C(=O)C(CCN1CCC(O)(c2ccc(Cl)cc2)CC1)(c1ccccc1)c1ccccc1,inactive
10,Cc1cn([C@H]2C=C[C@@H](CO)O2)c(=O)[nH]c1=O,inactive
11,Cc1cc(C(C)(C)C)cc(C)c1CC1=NCCN1,inactive
12,COc1nc(C)nc(Cl)c1NC1=NCCN1,inactive
13,CC[C@@]1(O)C(=O)OCc2c1cc1n(c2=O)Cc2cc3c(CN(C)C)c(O)ccc3nc2-1,inactive
14,O=C(c1ccc(OCCN2CCCCC2)cc1)c1c(-c2ccc(O)cc2)sc2cc(O)ccc12,inactive
15,CN1CCN2c3ccccc3Cc3ccccc3C2C1 (stereo not given),inactive
16,COc1ccc2[nH]cc(CCNC(C)=O)c2c1,inactive
17,CC(C(=O)O)c1cccc(C(=O)c2ccccc2)c1 (stereo not given),inactive
18,COc1cc2nc(N3CCN(C(=O)c4ccco4)CC3)nc(N)c2cc1OC,inactive
19,NC12CC3CC(CC(C3)C1)C2,inactive
20,CC#C[C@]1(O)CC[C@H]2[C@@H]3CCC4=CC(=O)CCC4=C3[C@@H](c3ccc(N(C)C)cc3)C[C@@]21C,inactive

row,SMILES,Potency
1,CCOC(=O)Nc1ccc(NCc2ccc(F)cc2)nc1N,inactive
2,CC(C)C(=O)Nc1ccc([N+](=O)[O-])c(C(F)(F)F)c1,inactive
3,Nc1ccn([C@H]2CC[C@@H](CO)O2)c(=O)n1,inactive
4,CN(CCOc1ccc(NS(C)(=O)=O)cc1)CCc1ccc(NS(C)(=O)=O)cc1,inactive
5,NC(=O)NO,inactive
6,CN1CCN(CCCN2c3ccccc3Sc3ccc(Cl)cc32)CC1,inactive
7,CC12CC3CC(C)(C1)CC(N)(C3)C2,inactive
8,O=C1N(c2ccccc2)c2ccccc2C1(Cc1ccncc1)Cc1ccncc1,inactive
9,CC(=O)OCC(CCn1cnc2cnc(N)nc21)COC(C)=O,inactive
10,CCCCc1oc2ccccc2c1C(=O)c1cc(I)c(OCCN(CC)CC)c(I)c1,inactive
11,Clc1ccc2c(c1)C(N1CCNCC1)=Nc1ccccc1O2,inactive
12,Clc1ccc(C(c2ccccc2Cl)C(Cl)Cl)cc1 (stereo not given),inactive
13,COC(=O)Nc1nc2ccc(C(=O)c3cccs3)cc2[nH]1,inactive
14,CC(C)(C)C(=O)Oc1ccc(S(=O)(=O)Nc2ccccc2C(=O)NCC(=O)O)cc1,inactive
15,CCC1(c2ccccc2)C(=O)NCNC1=O,inactive
16,Nc1nnc(-c2cccc(Cl)c2Cl)c(N)n1,inactive
17,NCCCCCC(=O)O,inactive
18,NCCc1cnc[nH]1,inactive
19,Cc1ccc(-c2cc(C(F)(F)F)nn2-c2ccc(S(N)(=O)=O)cc2)cc1,inactive
20,COc1cc2c(c(OC)c1OC)-c1ccc(OC)c(=O)cc1[C@@H](NC(C)=O)CC2,inactive
